Reference: PubChem BioAssay (EPA / NIEHS)
More than one record can exist for a structure, and the calls need not agree. Activity calls are given as the source filed them. Rule for the calls: active = hit-call score of the fitted dose curve at least 0.9, where 1 is the maximum; inactive = score below 0.9.

Key:
[1] = molecular target: Paired box protein Pax-6 (Homo sapiens) (UniProt P26367); assay: ATG_Pax6_CIS: Attagene CIS-FACTORIAL HepG2 Assay for human Paired Box 6 (PAX6) (AID 2282956); conditions: HepG2 CIS-FACTORIAL PAX6 reporter transcription, RNA readout; actives raise or lower the signal
Sequence of Paired box protein Pax-6 (Homo sapiens) (P26367 whole entry, looked up): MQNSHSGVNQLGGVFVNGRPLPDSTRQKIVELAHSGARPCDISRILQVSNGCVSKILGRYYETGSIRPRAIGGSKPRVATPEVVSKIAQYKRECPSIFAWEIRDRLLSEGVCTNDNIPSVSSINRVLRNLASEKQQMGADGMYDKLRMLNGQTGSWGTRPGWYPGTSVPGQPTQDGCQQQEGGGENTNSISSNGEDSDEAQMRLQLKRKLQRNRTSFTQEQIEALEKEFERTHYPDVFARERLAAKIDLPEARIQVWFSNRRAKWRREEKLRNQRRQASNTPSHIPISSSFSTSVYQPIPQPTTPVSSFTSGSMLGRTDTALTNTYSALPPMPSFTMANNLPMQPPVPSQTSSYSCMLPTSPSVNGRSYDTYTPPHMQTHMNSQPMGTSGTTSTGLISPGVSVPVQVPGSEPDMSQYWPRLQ
Outline: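 DMSO-referenced bidirectional fits of reporter mRNA fluorescence; HepG2 with transient cis-promoter MRTUs, 24 h post-dose, RT-PCR plus capillary electrophoresis detection.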

[2] = ATG_PXRE_CIS: Attagene CIS-FACTORIAL HepG2 Assay for human Pregnane X Receptor Element (PXRE) (AID 2282957); conditions: HepG2 Attagene CIS-FACTORIAL PXRE reporter, mRNA; actives raise or lower the signal
Outline: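 Bidirectional activity, baselined to DMSO, derived from reporter mRNA fluorescence (RT-PCR plus capillary electrophoresis) in HepG2 cells bearing cis-promoter reporter units, 24 h exposure.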

[3] = ATG_RORE_CIS: Attagene CIS-FACTORIAL HepG2 Assay for human RAR-related Orphan Receptor Element (RORE) (AID 2282959); conditions: HepG2 Attagene cis-factorial RORE reporter, mRNA; actives raise or lower the signal
Outline: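 Transiently transfected HepG2 reporter cells were treated 24 h. Reporter transcripts were detected by RT-PCR and capillary electrophoresis, with bidirectional fitting against DMSO.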

[4] = ATG_Sox_CIS: Attagene CIS-FACTORIAL HepG2 Assay for human SRY-box transcription factor (SOX) (AID 2282960); conditions: HepG2 Attagene cis-factorial SOX reporter, mRNA; actives raise or lower the signal
Outline: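 Gain- or loss-of-signal endpoint, fitted bidirectionally with DMSO as negative control. Based on reporter mRNA from transfected HepG2 cells harvested 24 h post-treatment and quantified via RT-PCR and capillary electrophoresis.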

[5] = molecular target: Transcription factor Sp1 (Homo sapiens) (UniProt P08047); assay: ATG_Sp1_CIS: Attagene CIS-FACTORIAL HepG2 Assay for human Specificity Protein 1 (Sp1) (AID 2282961); conditions: HepG2 Sp1 cis-reporter transcription, actives raise or lower the signal
Sequence of Transcription factor Sp1 (Homo sapiens) (P08047 whole entry, looked up, the tested form may be a part): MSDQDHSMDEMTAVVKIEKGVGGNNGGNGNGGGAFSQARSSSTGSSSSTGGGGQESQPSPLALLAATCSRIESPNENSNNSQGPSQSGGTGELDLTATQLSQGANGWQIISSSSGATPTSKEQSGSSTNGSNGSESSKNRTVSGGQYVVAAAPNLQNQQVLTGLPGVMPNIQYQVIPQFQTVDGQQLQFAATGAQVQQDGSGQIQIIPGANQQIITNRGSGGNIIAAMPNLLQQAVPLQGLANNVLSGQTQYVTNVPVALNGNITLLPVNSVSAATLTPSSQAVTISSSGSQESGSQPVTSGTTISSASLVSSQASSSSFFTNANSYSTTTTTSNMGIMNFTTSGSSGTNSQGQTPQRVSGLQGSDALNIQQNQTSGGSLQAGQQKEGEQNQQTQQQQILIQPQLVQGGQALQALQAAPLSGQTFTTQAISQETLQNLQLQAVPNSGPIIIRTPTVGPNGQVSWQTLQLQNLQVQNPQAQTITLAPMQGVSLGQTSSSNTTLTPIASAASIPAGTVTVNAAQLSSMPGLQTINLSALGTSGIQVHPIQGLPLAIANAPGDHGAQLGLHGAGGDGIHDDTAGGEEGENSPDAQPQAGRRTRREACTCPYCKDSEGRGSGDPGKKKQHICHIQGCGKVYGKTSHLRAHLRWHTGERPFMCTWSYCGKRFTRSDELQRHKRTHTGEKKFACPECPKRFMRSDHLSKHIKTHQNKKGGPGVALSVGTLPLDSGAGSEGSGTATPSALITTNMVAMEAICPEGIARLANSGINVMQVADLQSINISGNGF
Outline: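 Endpoint reflects endogenous Sp1 transcriptional activity, not an exogenous fusion protein: HepG2 cells with transfected cis-regulated reporters, 24 h dosing, RT-PCR/capillary electrophoresis mRNA read-out, DMSO-normalised bidirectional fit.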

[6] = ATG_SREBP_CIS: Attagene CIS-FACTORIAL HepG2 Assay for human Sterol Regulatory Element Binding (SREBP) (AID 2282962); conditions: HepG2 Attagene cis-factorial SREBP reporter, mRNA; actives raise or lower the signal
Outline: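 In this cis-format assay, HepG2 liver cells express reporters controlled by promoter elements responsive to native transcription factors. Exposure lasts 24 h; reporter mRNA fluorescence from capillary electrophoresis gives the signal, fitted bidirectionally against DMSO.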

[7] = molecular target: Signal transducer and activator of transcription 3 (Homo sapiens) (UniProt P40763); assay: ATG_STAT3_CIS: Attagene CIS-FACTORIAL HepG2 Assay for human Signal Transducer and Activator of Transcription 3 (STAT3) (AID 2282963); conditions: HepG2, Attagene cis-factorial STAT3 reporter transcription; actives raise or lower the signal
Sequence of Signal transducer and activator of transcription 3 (Homo sapiens) (P40763 whole entry, looked up, the tested form may be a part): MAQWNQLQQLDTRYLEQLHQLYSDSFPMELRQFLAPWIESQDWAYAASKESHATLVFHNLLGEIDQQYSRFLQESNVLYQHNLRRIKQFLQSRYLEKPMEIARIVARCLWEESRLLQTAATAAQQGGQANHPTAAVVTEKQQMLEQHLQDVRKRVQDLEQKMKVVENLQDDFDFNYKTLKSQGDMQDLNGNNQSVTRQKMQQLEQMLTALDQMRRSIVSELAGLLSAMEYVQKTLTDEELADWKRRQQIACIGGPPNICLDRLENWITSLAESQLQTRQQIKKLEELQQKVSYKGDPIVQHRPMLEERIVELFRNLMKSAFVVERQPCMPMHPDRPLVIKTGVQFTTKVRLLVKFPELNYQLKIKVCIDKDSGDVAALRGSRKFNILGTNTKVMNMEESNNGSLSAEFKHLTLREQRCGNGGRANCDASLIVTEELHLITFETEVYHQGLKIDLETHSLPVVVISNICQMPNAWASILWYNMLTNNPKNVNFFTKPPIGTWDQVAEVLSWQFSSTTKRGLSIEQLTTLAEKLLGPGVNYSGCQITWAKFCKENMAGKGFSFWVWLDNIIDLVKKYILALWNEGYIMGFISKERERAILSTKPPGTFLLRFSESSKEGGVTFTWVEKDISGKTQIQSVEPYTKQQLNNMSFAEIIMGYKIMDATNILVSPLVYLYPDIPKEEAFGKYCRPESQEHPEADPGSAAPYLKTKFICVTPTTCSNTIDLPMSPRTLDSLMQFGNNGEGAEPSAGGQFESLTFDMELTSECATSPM
Outline: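 Readout: fluorescent reporter mRNA fragments resolved by capillary electrophoresis. Setup: HepG2 transfected with MRTUs reporting endogenous transcription-factor activity, dosed 24 h. Gain or loss of signal fitted bidirectionally against DMSO control.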

[8] = ATG_TA_CIS: Attagene CIS-FACTORIAL HepG2 Assay for human TA Basal Promoter (AID 2282964); conditions: HepG2 Attagene CIS-factorial TA basal promoter reporter; actives raise or lower the signal
Outline: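 Background internal-marker endpoint from a 52-component HepG2 cis-reporter panel. Cells treated 24 h; reporter transcripts quantified via RT-PCR and CE fluorescence against DMSO baseline.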

[9] = ATG_TCF_b_cat_CIS: Attagene CIS-FACTORIAL HepG2 Assay for human T-Cell-Factor with beta-catenin (TCF/b-cat) (AID 2282965); conditions: HepG2 TCF/beta-catenin cis-reporter transcription, actives raise or lower the signal
Outline: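 HepG2 cells transiently transfected with cis-promoter-driven multiplexed reporter units; reporter mRNA measured 24 h after dosing by RT-PCR, FAM labelling, HpaI digestion and capillary electrophoresis. Bidirectional fitting relative to DMSO baseline.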

[10] = ATG_PPRE_CIS: Attagene CIS-FACTORIAL HepG2 Assay for human Peroxisome Proliferator-activated Response Element (PPRE) (AID 2282958); conditions: HepG2 PPRE cis-element reporter, Attagene transcription factor profiling; actives raise or lower the signal
Outline: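 Measured endpoint: PPRE-controlled reporter mRNA, detected by RT-PCR and capillary electrophoresis fluorescence, from transiently transfected HepG2 cells 24 h after dosing. Curves fitted in both directions using DMSO baseline.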

| Structure (SMILES) | outcome [1] | outcome [2] | outcome [3] | outcome [4] | outcome [5] | AC50 [6] | outcome [7] | outcome [8] | outcome [9] | AC50 [2] | outcome [6] | AC50 [1] | AC50 [8] | outcome [10] | AC50 [9] | AC50 [5] | AC50 [4] |
| --- | --- | --- | --- | --- | --- | --- | --- | --- | --- | --- | --- | --- | --- | --- | --- | --- | --- |
| Cc1cc(Cc2ccc(N)c(C)c2)ccc1N | inactive | inactive | inactive | inactive | inactive | 12.9 µM (active) | inactive | inactive | inactive |  |  |  |  |  |  |  |  |
| COc1ccc(OC(F)(F)F)cc1CN[C@H]1CCCN[C@H]1c1ccccc1 | inactive |  |  | inactive | inactive | 19.4 µM (active) | inactive | inactive | inactive | 1.85 µM (active) |  |  |  |  |  |  |  |
| Cc1occc(=O)c1O | inactive | inactive |  | inactive | inactive |  | inactive | inactive | inactive |  | inactive |  |  |  |  |  |  |
| CC(C)OC(=O)C(C)(C)Oc1ccc(C(=O)c2ccc(Cl)cc2)cc1 |  |  |  | inactive | inactive |  | inactive |  | inactive | 12.3 µM (active) | inactive | 27.7 µM (active) | 22.6 µM (active) |  |  |  |  |
| CCCCc1nc2cccnc2n1Cc1ccc(-c2ccccc2-c2nnn[nH]2)cc1 | inactive |  | inactive | inactive | inactive |  | inactive | inactive | inactive | 27.2 µM (active) | inactive |  |  |  |  |  |  |
| CC(C)(C)c1ccccc1 | inactive | inactive |  | inactive | inactive |  | inactive | inactive | inactive |  | inactive |  |  |  |  |  |  |
| CN(C)CCCN1c2ccccc2Sc2ccc(Cl)cc21 |  | inactive |  | inactive | inactive | 6.99 µM (active) | inactive | inactive |  |  |  | 15.9 µM (active) |  | inactive | 7.68 µM (active) |  |  |
| Nc1nc(Cl)nc2c1ncn2[C@H]1C[C@H](O)[C@@H](CO)O1 | inactive | inactive |  | inactive | inactive |  | inactive | inactive | inactive |  | inactive |  |  |  |  |  |  |
| CCCCC(CC)COC(=O)CCCCCCCC(=O)OCC(CC)CCCC (stereo not drawn) | inactive | inactive |  | inactive | inactive |  | inactive | inactive | inactive |  | inactive |  |  |  |  |  |  |
| CCc1cc(C2=C(C(=O)O)N(c3ccccc3C(F)(F)F)S(=O)(=O)c3ccccc32)cc2c1OCO2 | inactive |  |  | inactive |  | 26.6 µM (active) | inactive | inactive |  | 2.14 µM (active) |  |  |  |  | 122 µM (active) | 59 µM (active) |  |
| CC(=O)[C@@]1(O)CC[C@H]2[C@@H]3CCC4=CC(=O)CC[C@]4(C)[C@H]3CC[C@@]21C | inactive | inactive | inactive | inactive | inactive | 11.1 µM (active) | inactive | inactive | inactive |  | inactive |  |  |  |  |  |  |
| NCCOCCOCCN | inactive | inactive | inactive | inactive | inactive |  | inactive | inactive | inactive |  | inactive |  |  |  |  |  |  |
| c1ccc2occc2c1 | inactive | inactive | inactive | inactive | inactive |  | inactive | inactive | inactive |  | inactive |  |  |  |  |  |  |
| C#CC(O)C(CC)CCCC (stereo not drawn) | inactive |  | inactive | inactive |  |  | inactive | inactive |  | 15 µM (active) | inactive |  |  |  | 67.9 µM (active) | 154 µM (active) |  |
| COC(=O)[C@H]1[C@H]2C[C@@H]3c4[nH]c5cc(OC)ccc5c4CCN3C[C@H]2C[C@@H](OC(=O)c2cc(OC)c(OC)c(OC)c2)[C@@H]1OC |  |  | inactive | inactive | inactive | 3.96 µM (active) | inactive | inactive |  |  |  | 8.41 µM (active) |  | inactive | 7.31 µM (active) |  |  |
| O=C(N[C@@H](c1ccccc1)[C@@H]1CCCCN1)c1cccc(C(F)(F)F)c1Cl |  |  |  |  |  | 8.09 µM (active) | inactive | inactive |  | 8.23 µM (active) |  | 33 µM (active) |  | inactive | 16.6 µM (active) | 42.7 µM (active) | 33 µM (active) |
